Active and inactive are the calls of the source. Unless noted, calls come from the whole dose curve; as a rule, active = well fitted curve in the direction sought with a large enough effect in the repeat runs; inconclusive = weak or mixed curves; inactive = no such curve, though single readings can be large; an effect the other way counts as inactive or inconclusive.

A short description of test [1]: qHTS assay to identify small molecule antagonists of the glucocorticoid receptor (GR) signaling pathway - cell viability counter screen (AID 720693). Note: nearly all actives have a fitted effect of over 55% in size. On the technique in general: qHTS replaces the single test concentration by a dilution series.
A short description of test [2]: qHTS assay for identifying genotoxic compounds that show differential cytotoxicity against isogenic chicken DT40 cell lines with known DNA damage response pathways - wild type cell line (AID 743012). Note: nearly all actives have a fitted effect of over 60% in size. Note: potency is the fitted concentration of half-maximal effect. Put shortly:
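CellTiter-Glo luminescence readout of viability in wild type DT40 cells after 40 h compound exposure at 37 C/5% CO2; 300 cells/well; reagent incubated 30 min at room temperature before reading.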

Test [3] can be described thus: qHTS assay for identifying genotoxic compounds that show differential cytotoxicity against isogenic chicken DT40 cell lines with known DNA damage response pathways - Rad54/Ku70 mutant cell line (AID 743015). Note: nearly all actives have a fitted effect of over 60% in size. Note: potency is the fitted concentration of half-maximal effect.
Test [4] in a line: qHTS assay to identify small molecule antagonists of the androgen receptor (AR) signaling pathway - cell viability counter screen (AID 743033; note: nearly all actives have a fitted effect of over 45% in size).
Test [5] in a line: qHTS assay to identify small molecule antagonists of the androgen receptor (AR) signaling pathway using the MDA cell line - cell viability counter screen (AID 743041; note: nearly all actives have a fitted effect of over 45% in size). In a few lines:
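Cytotoxicity counter screen: MDA-kb2 AR-luc cells, compound + R1881, 16 h, 37C, 0% CO2; CellTiter-Fluor added at 15.5 h, fluorescence read after 30 min.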

Test [6] in a line: qHTS assay to identify small molecule antagonists of the thyroid receptor (TR) signaling pathway - cell viability counter screen (AID 743064). Note: nearly all actives have a fitted effect of over 50% in size. In a few lines:
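Viability of T3-stimulated (1 nM final) GH3.TRE-Luc cells is measured by CellTiter-Fluor fluorescence after 23.5 h compound exposure at 37 °C plus 30 min reagent incubation.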

Test [7] can be described thus: qHTS assay to identify small molecule antagonists of the thyroid receptor (TR) signaling pathway (AID 743065). Note: nearly all actives have a fitted effect of over 55% in size. Note: potency is the fitted concentration of half-maximal effect. Put shortly:
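GH3.TRE-Luc rat pituitary cells (two TREs driving luciferase) were dosed with compound, then stimulated with 1 nM T3 (final) for 23.5 h at 37 C. ONE-Glo luminescence was the read-out, with CellTiter-Fluor fluorescence as the cytotoxicity counter-screen.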

Test [8] concerns thyroid hormone receptor (rat, GH3 cells). Description: qHTS assay to identify small molecule agonists of the thyroid receptor (TR) signaling pathway (AID 743066; calls by dose curve).
Test [9] can be described thus: qHTS assay to identify small molecule antagonists of the estrogen receptor alpha (ER-alpha) signaling pathway - cell viability counter screen (AID 743074; calls by dose curve;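 note: HEK293 cells carrying ER-alpha-UAS-bla reporter stimulated with 17beta-estradiol; nearly all actives have a fitted effect of over 45% in size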).
Test [10] is described as follows: qHTS assay to identify small molecule antagonists of the estrogen receptor alpha (ER-alpha) signaling pathway using the BG1 cell line - cell viability counter screen (AID 743081).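 Note: compound given together with 17beta-estradiol as the ER stimulus; series mostly up to about 70 µM; nearly all actives have a fitted effect of over 45% in size.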
The target of test [11] is Aromatase (Homo sapiens) (UniProt P11511). Put plainly: qHTS assay to identify aromatase inhibitors (AID 743083). Note: nearly all actives have a fitted effect of over 55% in size. Note: potency is the fitted concentration of half-maximal effect.
Aromatase (Homo sapiens), sequence (P11511 whole entry, looked up): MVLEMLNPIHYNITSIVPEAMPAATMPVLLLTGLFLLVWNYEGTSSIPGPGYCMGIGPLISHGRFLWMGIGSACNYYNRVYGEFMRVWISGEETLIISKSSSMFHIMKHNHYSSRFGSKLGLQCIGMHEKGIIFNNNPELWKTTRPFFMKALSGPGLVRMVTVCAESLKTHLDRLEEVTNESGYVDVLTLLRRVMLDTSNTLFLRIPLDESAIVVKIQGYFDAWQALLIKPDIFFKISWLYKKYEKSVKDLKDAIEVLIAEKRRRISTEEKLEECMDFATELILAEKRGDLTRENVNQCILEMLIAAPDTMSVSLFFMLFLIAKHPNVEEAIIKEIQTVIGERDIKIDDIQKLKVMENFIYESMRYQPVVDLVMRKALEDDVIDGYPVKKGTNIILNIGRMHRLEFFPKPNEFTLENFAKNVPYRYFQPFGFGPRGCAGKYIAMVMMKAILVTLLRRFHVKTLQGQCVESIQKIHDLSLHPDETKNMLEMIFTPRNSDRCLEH
Test [12] concerns the target Estrogen receptor (Homo sapiens) (UniProt P03372). Put plainly: qHTS assay to identify small molecule antagonists of the estrogen receptor alpha (ER-alpha) signaling pathway (AID 743069; active = well fitted curve in the direction sought with a large enough effect in the signal ratio in the repeat runs, not every such curve was filed as active; inconclusive = weak or mixed curves, or effect the other way; inactive = no such curve, though single readings can be large or run the other way; the % refers to the signal ratio; note: potency is the fitted concentration of half-maximal effect). In a few lines: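 Beta-lactamase FRET fluorescence is read after 2 hr at room temperature with LiveBLAzer B/G substrate. Before that, ER-alpha-bla HEK293 cells sit 4 hr after plating, then receive compound plus 17beta-estradiol and incubate 18 hr at 37C.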

Test [13] has the same target. Description: qHTS assay to identify small molecule agonists of the estrogen receptor alpha (ER-alpha) signaling pathway (AID 743075; calls by dose curve;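 note: HEK293 GripTite cells with ER-alpha and UAS-driven beta-lactamase reporter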; note: potency is the fitted concentration of half-maximal effect).
Test [14] has the same target. Put plainly: qHTS assay to identify small molecule agonists of the estrogen receptor alpha (ER-alpha) signaling pathway using the BG1 cell line (AID 743079). Note: nearly all actives have a fitted effect of over 20% in size. Note: potency is the fitted concentration of half-maximal effect.
The nature of test [15]: qHTS assay to identify small molecule antagonists of the estrogen receptor alpha (ER-alpha) signaling pathway using the BG1 cell line (AID 743080; calls by dose curve;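 note: BG1 cells stimulated with 17beta-estradiol alongside compound; series mostly up to about 70 µM; nearly all actives have a fitted effect of over 25% in size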). Put shortly:
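Readout is ONE-Glo luminescence, taken 30 min at room temperature after reagent addition, preceded by a CellTiter-Fluor viability read; BG1-Luc-4E2 cells had received compound and 17beta-estradiol for 21.5 h at 37 C.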

Test [16] concerns the target Androgen receptor (Homo sapiens) (UniProt P10275). Put plainly: qHTS assay to identify small molecule antagonists of the androgen receptor (AR) signaling pathway (AID 743035; active = well fitted inhibition curve with a large enough effect in the signal ratio in the repeat runs, not every such curve was filed as active; inconclusive = weak or mixed curves, or effect the other way; inactive = no such curve, though single readings can be large or run the other way; the % refers to the signal ratio; note: potency is the fitted concentration of half-maximal effect). In a few lines: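 AR-bla HEK293 reporter cells; 4 h settle at 37C/5% CO2; compound + R1881 agonist, 16 h at 37C; LiveBLAzer B/G FRET substrate 2 h RT; fluorescence intensity read. qHTS format.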

For test [17] the target is unchanged. Put plainly: qHTS assay to identify small molecule agonists of the androgen receptor (AR) signaling pathway (AID 743036; active = well fitted activation curve with a large enough effect in the signal ratio in the repeat runs, with a control signal flat, not every such curve was filed as active; inconclusive = weak or mixed curves, or effect the other way; inactive = no such curve, though single readings can be large or run the other way; the % refers to the signal ratio). Put shortly: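 Screening used 2,000 AR-bla HEK293 cells per well, treated 16 h at 37C with test compounds in DMSO alongside positive and DMSO-only controls; beta-lactamase activity was then read by LiveBLAzer B/G FRET fluorescence after 2 h at room temperature.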

The target is the same in test [18]. Description: qHTS assay to identify small molecule agonists of the androgen receptor (AR) signaling pathway using the MDA cell line (AID 743040; note: nearly all actives have a fitted effect of over 20% in size). Put shortly: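 Luciferase read-out, ONE-Glo, 30 min RT. Cells: MDA-kb2 AR-luc, MMTV promoter with AR and GR response elements. Compound exposure 16 h, 37C, 0% CO2, after 5 h pre-incubation. qHTS agonist mode.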
For test [19] the target is unchanged. Put plainly: qHTS assay to identify small molecule antagonists of the androgen receptor (AR) signaling pathway using the MDA cell line (AID 743042; note: nearly all actives have a fitted effect of over 55% in size; note: potency is the fitted concentration of half-maximal effect). Put shortly: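 MDA-kb2 breast carcinoma cells carrying MMTV-luciferase (AR/GR responsive) were co-treated with compounds and the agonist R1881 for 16 h at 37C. Inhibition read as ONE-Glo luminescence; CellTiter-Fluor fluorescence measured in parallel for cytotoxicity.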

Test [20] in a line: qHTS assay for identifying genotoxic compounds that show differential cytotoxicity against isogenic chicken DT40 cell lines with known DNA damage response pathways - Rev3 mutant cell line (AID 743014). Note: nearly all actives have a fitted effect of over 55% in size.

Androgen receptor (Homo sapiens), sequence (P10275 whole entry, looked up): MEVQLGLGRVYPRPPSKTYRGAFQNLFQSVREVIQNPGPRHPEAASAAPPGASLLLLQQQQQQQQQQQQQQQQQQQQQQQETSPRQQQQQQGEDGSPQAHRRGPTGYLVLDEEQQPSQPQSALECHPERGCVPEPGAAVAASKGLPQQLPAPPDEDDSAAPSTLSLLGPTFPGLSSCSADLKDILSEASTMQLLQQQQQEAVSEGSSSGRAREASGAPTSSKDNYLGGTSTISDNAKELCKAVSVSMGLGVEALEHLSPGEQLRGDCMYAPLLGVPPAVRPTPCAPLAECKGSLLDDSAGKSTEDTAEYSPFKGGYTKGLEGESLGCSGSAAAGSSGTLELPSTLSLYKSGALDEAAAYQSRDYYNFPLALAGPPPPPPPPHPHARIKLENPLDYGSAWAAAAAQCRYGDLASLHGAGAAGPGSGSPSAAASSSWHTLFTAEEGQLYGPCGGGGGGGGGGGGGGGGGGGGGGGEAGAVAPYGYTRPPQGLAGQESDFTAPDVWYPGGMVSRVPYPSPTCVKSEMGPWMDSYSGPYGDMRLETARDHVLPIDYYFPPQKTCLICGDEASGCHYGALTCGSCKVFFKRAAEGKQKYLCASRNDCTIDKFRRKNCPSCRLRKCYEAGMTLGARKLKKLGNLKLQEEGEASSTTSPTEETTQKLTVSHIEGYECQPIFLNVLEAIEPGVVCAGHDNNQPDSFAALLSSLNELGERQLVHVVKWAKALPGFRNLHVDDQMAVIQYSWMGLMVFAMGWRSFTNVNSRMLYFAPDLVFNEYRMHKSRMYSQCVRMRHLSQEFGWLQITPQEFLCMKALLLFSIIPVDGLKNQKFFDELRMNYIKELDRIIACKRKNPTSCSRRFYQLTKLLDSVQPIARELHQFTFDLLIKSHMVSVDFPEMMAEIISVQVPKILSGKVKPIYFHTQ
Estrogen receptor (Homo sapiens), sequence (P03372 whole entry, looked up): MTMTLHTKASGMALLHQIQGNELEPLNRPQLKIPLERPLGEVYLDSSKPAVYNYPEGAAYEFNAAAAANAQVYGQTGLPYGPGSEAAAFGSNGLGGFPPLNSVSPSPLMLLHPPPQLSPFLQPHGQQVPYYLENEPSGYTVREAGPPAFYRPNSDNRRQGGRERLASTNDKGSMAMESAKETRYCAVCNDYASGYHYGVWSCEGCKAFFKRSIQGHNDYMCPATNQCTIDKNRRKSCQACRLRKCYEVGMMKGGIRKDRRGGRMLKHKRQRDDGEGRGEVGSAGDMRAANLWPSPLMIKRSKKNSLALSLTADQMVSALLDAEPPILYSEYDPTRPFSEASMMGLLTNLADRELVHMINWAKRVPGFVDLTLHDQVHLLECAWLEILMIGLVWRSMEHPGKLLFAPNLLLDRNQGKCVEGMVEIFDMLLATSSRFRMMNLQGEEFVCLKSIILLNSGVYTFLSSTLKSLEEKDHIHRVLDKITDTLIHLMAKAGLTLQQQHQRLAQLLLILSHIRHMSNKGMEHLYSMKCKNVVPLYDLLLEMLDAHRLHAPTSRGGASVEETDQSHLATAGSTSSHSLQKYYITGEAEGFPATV

Turning to `CC(C)(Cl)[N+](=O)[O-]`, the Potency entry in test [1], in test [2], in test [3], in test [4], in test [5] and in test [6] was “inactive” throughout. For the same molecule, the Potency result in [7], in test [8], in test [9], in [10] and in [11] was “inactive” in each case.

As to `c1ccc(CN2CCNCC2)cc1`, the Potency result in test [1], in test [2], in test [3], in test [4], in test [5] and in test [6] was “inactive” in each case. For the same molecule, the Potency entry in test [7], in [8], in test [9] and in test [10] was “inactive” in each case.

As to `Cc1ccc(N)cc1C`, the Potency entry in [1], in test [2], in test [3], in [4], in [6] and in test [7] was “inactive” each time. The Potency result in [8], in [12], in test [9], in [13], in test [15] and in test [10] was “inactive” throughout. For the same molecule, the Potency result in test [11] is “inactive”. Besides, the Potency in [14] is 49 µM (active).

For `CC/C(=N\OC/C=C/Cl)C1=C(O)CC(C2CCOCC2)CC1=O` (stereo not drawn), the Potency entry in [1], in [2], in [3], in test [4], in test [5] and in test [6] was “inactive” in each case. In addition, the Potency result in test [7], in test [8], in [9], in [10] and in test [11] was “inactive” throughout.

As to `COP(=O)(OC)O/C(=C/Cl)c1cc(Cl)c(Cl)cc1Cl`, the Potency result in [1], in test [18], in test [5], in test [8] and in test [10] was “inactive” each time. Moreover, the Potency in [2] was 64.6 µM (active); in test [3], 64.6 µM (active); in test [16], 18.4 µM (active); in test [19], 72.4 µM (active); in [7] it was 28.8 µM (active); in [12] it was 16.4 µM [inconclusive] (active). Further, in test [11], the Potency was 40.7 µM (active). Besides, the outcome in [17] was inactive.

Regarding `CCCN(CCC)c1c([N+](=O)[O-])cc(S(C)(=O)=O)cc1[N+](=O)[O-]`, the Potency entry in test [1], in [20], in [4], in [5], in test [7] and in [8] was “inactive” in each case. For the same molecule, the Potency entry in [9], in test [13], in test [15], in test [10] and in [11] was “inactive” each time.

Regarding `C=CC(=O)NCNC(=O)C=C`, the Potency entry in [1], in test [18], in test [5], in [19], in test [7] and in test [8] was “inactive” in each case. Further, the Potency entry in test [13] and in test [11] was “inactive” in each case. In addition, the Potency in [3] was 61 µM (active).

Regarding `CCBr`, the Potency entry in [1], in test [2], in test [4], in test [5], in test [6] and in test [7] was “inactive” throughout. Also, the Potency entry in test [8], in test [12], in [9], in test [13], in test [14] and in test [15] was “inactive” in each case. For the same molecule, the Potency entry in test [10] and in test [11] was “inactive” in each case.

With `COc1c(C(C)(C)C)cc([N+](=O)[O-])c(C)c1[N+](=O)[O-]`, the Potency entry in [1], in test [2], in test [4], in [5], in test [6] and in test [8] was “inactive” in each case. The Potency entry in [12], in test [9], in test [14], in [15] and in test [10] was “inactive” each time. Further, in test [13], the Potency was 48.6 µM [activator] (active).

As for `CCOC(=O)C(Cl)C(C)=O` (stereo not drawn), the Potency entry in [1], in test [3], in test [4], in [5], in test [6] and in test [7] was “inactive” in each case. In addition, the Potency result in [8], in test [12], in test [9], in test [13], in test [14] and in test [15] was “inactive” throughout. The Potency entry in test [10] and in [11] was “inactive” in each case.

`CC1(C)[C@H](C=C(Cl)Cl)[C@@H]1C(=O)O[C@@H](C#N)c1cccc(Oc2ccccc2)c1`: the Potency result in test [1], in test [2], in [4], in test [5], in test [6] and in test [7] was “inactive” in each case. Moreover, the Potency result in test [8], in test [12], in test [9], in test [13], in [15] and in test [10] was “inactive” each time. In addition, the Potency entry in test [11] is “inactive”.

In the case of `Brc1ccc(Oc2ccccc2)cc1`, the Potency result in test [1], in test [20], in test [4], in test [6], in test [7] and in test [8] was “inactive” throughout. The Potency entry in [12], in test [9], in test [13], in test [14], in test [15] and in [10] was “inactive” throughout. In test [11], the Potency entry was “inactive”.

In the case of `CCCCc1c(C)nc(NCC)nc1OS(=O)(=O)N(C)C`, the Potency result in test [1], in test [4], in test [8], in test [12], in [9] and in [13] was “inactive” each time. Further, the Potency result in test [11] was “inactive”. In [2], the Potency is 15.4 µM (active).
